# Sfp PPTase inh: Sfp phosphopantetheinyl transferase inhibition; Q9F4F7; Biochemical Sfp PPTase activity, qHTS; Potency, µM, for inactives: largest response in the series, negative = inhibition, hits mostly inhibitors; 310,000 tested, 3.5% active; AID 1490;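 also: the enzyme is Sfp with the accession as filed and its product quenches rhodamine fluorescence; 0% = enzyme reaction without inhibitor and -100% = no enzyme wells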
#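 Step 1, compound plus 15 nM Sfp-PPTase, 15 min, room temperature. Step 2, add rhodamine-CoA (5 uM) and BHQ-2-YbbR (12.5 uM). Step 3, read 525/598 nm fluorescence at 0 and 30 min.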
# ALOX12 inh: ALOX12 (human) lipoxygenase inhibition | Potency, µM (titrated, usually from 108 µM), for inactives: at the top dose activity change, negative = inhibition, usual class: inhibitors | AID 1671190 | 580,000 tested, 1.1% active | purified 12hLO, xylenol orange hydroperoxide absorbance; also: % is scaled to controls: 0 for no effect and ±100 for the full control effect
#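 Purified human 12hLO at 150 nM in 25 mM Hepes, 0.01% Triton X-100, pH 7.0, preincubated 15 min at room temperature with compound. Reaction started with 40 uM arachidonic acid, 30 min at room temperature. Hydroperoxide measured by Fe-xylenol orange, 573/405 nm absorbance ratio.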
# G9a inh: G9a (human) methyltransferase inhibition; G9a H3K9 monomethylation, AlphaScreen, 2 h; Potency, µM (top dose mostly 102 µM), without a hit: at the highest dose activity, negative = inhibition, actives largely listed as inhibitors; 350,000 tested, 8.8% active; also: % is scaled to controls: 0 for no effect and ±100 for the full control effect; nearly all actives have a fitted effect of over 75% in size
# Target sequence (Q96KQ7 913-1193 limits assumed): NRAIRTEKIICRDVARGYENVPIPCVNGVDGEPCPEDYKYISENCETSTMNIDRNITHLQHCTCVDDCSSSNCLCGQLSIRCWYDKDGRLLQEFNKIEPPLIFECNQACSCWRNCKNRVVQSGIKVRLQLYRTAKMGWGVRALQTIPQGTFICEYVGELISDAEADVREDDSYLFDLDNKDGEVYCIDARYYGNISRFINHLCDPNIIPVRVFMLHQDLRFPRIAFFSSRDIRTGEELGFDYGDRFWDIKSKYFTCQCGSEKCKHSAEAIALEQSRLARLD
#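 AlphaScreen detection with an anti-monomethyl H3K9 antibody quantified product after a 2 h room-temperature reaction containing 500 nM biotinylated H3K9 peptide, 20 µM SAM and 20 nM enzyme, which had been preincubated 15 min with compound.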
# VDR inh: inhibitors of human vitamin D receptor; VDR-SRC2-3 peptide fluorescence polarization, 2 h; Potency, µM, without a hit: max response, negative = inhibition, most hits filed as inhibitors; 400,000 tested, 0.93% active; also: % is scaled to controls: 0 for no effect and ±100 for the full control effect
# Target sequence (P11473 whole entry, looked up): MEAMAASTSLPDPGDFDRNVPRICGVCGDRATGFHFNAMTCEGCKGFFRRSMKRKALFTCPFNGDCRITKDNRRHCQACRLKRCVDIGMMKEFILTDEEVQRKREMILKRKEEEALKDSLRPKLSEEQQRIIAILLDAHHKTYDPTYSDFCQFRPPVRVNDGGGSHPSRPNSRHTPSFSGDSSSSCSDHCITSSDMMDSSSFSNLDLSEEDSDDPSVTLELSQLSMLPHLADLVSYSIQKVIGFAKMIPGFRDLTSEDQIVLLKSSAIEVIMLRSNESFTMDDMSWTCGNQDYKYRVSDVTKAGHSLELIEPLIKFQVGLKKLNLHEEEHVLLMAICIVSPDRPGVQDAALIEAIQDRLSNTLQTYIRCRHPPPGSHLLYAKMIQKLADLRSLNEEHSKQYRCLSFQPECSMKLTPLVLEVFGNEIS
#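 FP read-out; VDR + SRC2-3 coactivator peptide; 23 nl compound by pintool; 2 h RT incubation; reagents held at 4 deg C, protected from light.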
# GRP78 ERSR act: induces the endoplasmic reticulum stress response in human glioma cells; U87-MG GRP78 promoter luciferase reporter, 16 h; Potency, µM, for inactives: at the top dose activation, usual class: activators; 420,000 tested, 0.02% active; also: series mostly up to about 76 µM; % of control where 0% means no effect; nearly all actives have a fitted effect of over 35% in size
#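 ERSR induction read as luciferase luminescence (Bright-Glo, 10 min at room temperature) in stably transfected human U87-MG glioma cells exposed to compounds for 16 h, using GRP78 as sensor.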
# The depositor's hits bear a star; ? = inconclusive; nt = no result shown; ! = a repeat was not active; [ ] = dose if it differs, or a comment. This is one part of a sample in which hits are shown more often than they occur. Calls follow the shape of the dose curve; as a rule, active = well fitted curve in the direction sought with a large enough effect; inconclusive = small, poorly fitted or top-dose-only effect, or another doubt; inactive = no such curve, though single readings can be large; an effect the other way counts as inactive or inconclusive. Potency is read from the fitted curve at half-maximal effect.
SMILES,Sfp PPTase inh,ALOX12 inh,G9a inh,VDR inh,GRP78 ERSR act
Cc1cc2ccccc2n1CC(=O)N1CCN(C=O)CC1,nt,-21.6%,nt,nt,nt
COc1ccnc(-c2nnc3ccc(N(C)c4ccccc4)nn23)c1,nt,29.8%[176 µM],nt,nt,nt
CC1CCC(NC(=O)COC(=O)CSc2ccc(C(N)=O)cc2[N+](=O)[O-])CC1 (configuration not stated),nt,-28.0%,50.1µM*,-1.8%,-9.5%
CNC(=O)c1c(NC(=O)CCS(=O)(=O)c2ccc(Cl)cc2)sc2c1CCN(C(=O)OC)C2,nt,-26.7%,50.1µM*,4.1%,-4.3%
CCOc1cccc(C(=O)NC(=S)Nc2cccc(NC(=O)c3ccccc3Cl)c2)c1,13.7%,11.2µM*,-46.7%[59 µM],-0.8%,-1.5%
COc1ccc(-n2cc(CNCc3cccnc3)c(-c3cccc(F)c3)n2)cc1,13.8%,-2.9%,-1.2%[12.7 µM],5.2%,6.3%
O=C(C[n+]1cccc2ccccc21)c1ccc(NC(=O)c2ccccc2)cc1,5.0%,-7.7%,25.1µM*,10.0%,-6.0%
COc1ccc(/C=N/N=C2/NC(=O)C(CC(=O)O)S2)cc1OCc1ccc(Cl)cc1Cl (configuration not stated),-26.2%,-28.4%,79.4µM*,-22.6%,-5.4%
CCCc1cc(=O)[nH]c(SC(C)C(=O)NC2CCCCCC2)n1 (configuration not stated),nt,-6.6%,nt,nt,nt
CNC(=S)NNC(=O)COc1ccccc1C,-3.4%,23.9%,31.6µM*,2.7%,-2.7%
Cc1ccc(SCc2ccc(C(=O)Nc3ccccc3C)cc2)cc1,nt,-5.7%,nt,nt,nt
COC(=O)c1ccc(Cl)cc1NC(=O)N1CC2CCCN2c2ccccc21 (configuration not stated),nt,-2.3%,8.91µM*,-0.3%,-2.7%
Oc1cccc(C=Nc2cccc3ccccc23)c1,nt,0.8%,nt,nt,nt
O=C(Nc1nccs1)[C@@H]1C[C@@H](c2ccc(F)cc2)N(Cc2ccccc2)C1,nt,18.6%[176 µM],nt,nt,nt
Cc1nn(-c2ccccc2)c(Cl)c1/C=N/Nc1ccc(S(=O)(=O)Nc2ccccc2C(=O)O)cc1[N+](=O)[O-],-21.4%,?,20µM*,79.4µM*,10.7%
CC(C(=O)NC(=O)NC12CC3CC(CC(C3)C1)C2)N1CCN(c2oc(-c3ccco3)nc2C#N)CC1 (configuration not stated),nt,-10.0%,nt,nt,nt
COC(=O)c1ccc(NC(=S)NC2CCCCC2C)cc1 (configuration not stated),10.5%,-14.6%,38.9%[59 µM],-1.9%,-3.4%
Cc1ccc(N/C(C(Cl)=C(Cl)Cl)=C(/Cl)[N+](=O)[O-])c(C)c1,?,?,25.1µM*,-11.6%,?
CCCOc1ccc(C[N+](C)(C)C)cc1C[N+](C)(C)C,nt,63.1µM*,nt,nt,nt
COc1ccc(N2CCN(C(=O)c3ccc4c(c3)NC(=O)C(CSCc3c(F)cccc3Cl)N4)CC2)cc1 (configuration not stated),-26.9%,nt,31.6µM*,nt,nt
Clc1cccc(-c2noc(-c3ncn4c3COC(c3ccccc3Cl)C4)n2)c1 (configuration not stated),nt,-4.7%,nt,nt,nt
O=C(C1CCCN(Cc2ccccc2)C1)N1CCc2ccccc2C1 (configuration not stated),-6.1%,?,8.91µM*,3.6%,-2.5%
Nc1c2c(nc3ccc(Br)cc13)N(C1CCCCC1)CC2,-28.1%,nt,3.55µM*,nt,nt
CN(C)S(=O)(=O)c1cccc(COC(=O)c2cc([N+](=O)[O-])ccc2N2CCOCC2)c1,nt,-0.8%,56.2µM*,5.1%,0.1%
Cc1cccc([C@H]2C[C@@H](O)[C@@H](O)[C@@H]2NCC(C)(C)O)c1,nt,49.5%[176 µM],nt,nt,nt
SMILES,Sfp PPTase inh,ALOX12 inh,G9a inh,VDR inh,GRP78 ERSR act
COCCC1(CO)CCCN(c2ncc(F)c(N3CCCC3)n2)C1 (configuration not stated),nt,-0.3%,nt,nt,nt
COc1ccc(CSc2n[nH]c(C)n2)cc1[N+](=O)[O-],-3.1%,-7.2%,-12.8%[59 µM],0.9%,-3.7%
CN1C[C@@H](NC(=O)CC(C)(C)CC(=O)O)C[C@H]1c1nc(-c2ccccc2)no1,nt,126µM*,nt,nt,nt
Cc1ccc(NC(=O)c2cc(=O)n(Cc3ccccc3)c(=O)[nH]2)cc1C,-19.6%,-3.9%,1.2%,?,-1.3%
CCOC(=O)c1ccc2ncc(C(=O)OCC)c(NCCCOC(C)=O)c2c1,nt,43.5%,nt,nt,nt
Cc1ccc(-c2nc3ccccc3nc2NN)cc1,14.1µM*,?,35.5µM*,-12.1%,2.8%
O=C(COC(=O)CNC(=O)c1ccccc1F)Nc1ncc(Cl)cc1Cl,nt,39.8µM*,18.5%[12.7 µM],-4.6%,-0.9%
O=C(NC(=S)Nc1ccc(CN2CCOCC2)cc1)c1ccc(-c2cccc(Cl)c2)o1,-2.0%,0.0%,?,-8.8%,-6.0%
CCOc1ccc(NC(=O)COc2ncnc3ccc(Br)cc23)cc1,nt,-27.7%,nt,nt,nt
CC(=O)Cn1cnc2c(sc3nc(C)cc(C)c32)c1=O,9.4%,?,2.2%,11.1%,3.6%
Cc1ccccc1-n1c(SCC(=O)NC(C)c2cc3ccccc3o2)nnc1N1CCOCC1 (configuration not stated),nt,-1.5%,nt,nt,nt
O=C(NCc1ccco1)c1ccc([N+](=O)[O-])o1,-26.6%,354.8%,44.7µM*,-14.5%,?
O=C(NCc1ccc(F)cc1)C1CCN(S(=O)(=O)c2ccc(Cl)cc2)CC1,-20.0%,10.3%,-9.7%,4.5%,-4.5%
Cc1ccccc1C(=O)NNC(=S)NC(=O)c1cccnc1,?,?,6.31µM*,-8.0%,-2.2%
CCCOc1ccc(Br)cc1CSC(=N)N,-2.0%,?,6.0%[59 µM],-6.7%,-3.4%
CC1CCN(CCCNC2CCCCCC2)CC1,nt,-33.5%,nt,nt,nt
COc1cc(CN2CCCC(C)C2)ccc1OCc1ccccc1 (configuration not stated),-2.3%,0.0%,nt,-9.0%,5.2%
Cc1sc2nc(CSc3cccc(C(F)(F)F)c3)[nH]c(=O)c2c1C,-4.7%,-24.3%,-31.1%,-15.8%,-5.5%
COc1ccc(C/C(C)=N/NS(=O)(=O)c2ccc(Br)cc2)cc1,-17.7%,?,25.1µM*,-3.7%,-3.8%
Cc1ccc(C)n1C1C(=O)N(Cc2ccc(C(F)(F)F)cc2)c2ccc(F)cc21 (configuration not stated),nt,25.1µM*,nt,nt,nt
N[C@H](C(=O)O)c1cc(O)cc(O)c1,44.7µM*!,?,32.6%[59 µM],-8.4%,-2.1%
CSc1ccc(/C=N/NC(=O)c2ccccc2F)cc1,nt,-36.6%,nt,nt,nt
COc1ccc(C2C3=C(CCCC3=O)Nc3nc(-c4cc(OC)c(OC)c(OC)c4)nn32)cc1OC (configuration not stated),-4.8%,-6.6%,39.8µM*,-10.5%,1.6%
CCOc1ccc(-c2csc(NC(=O)c3ccco3)n2)cc1,-6.8%,?,39.8µM*,-18.3%,1.9%
O=S(=O)(c1ccccc1)c1nc(-c2ccco2)oc1NCCCN1CCOCC1,?,?,14.1µM*,22.9%,-4.6%
COCCNC(=O)CN(C)c1nc(-c2ccncc2)nc2ccccc12,nt,9.0%,nt,nt,nt
COc1ccc(Cl)cc1NC(=O)C(C)N1CCN(S(=O)(=O)Cc2ccccc2)CC1 (configuration not stated),nt,19.3%,nt,nt,nt
COc1ccc(-n2c(=S)[nH]c3cc(C(=O)NCCCN4CCCC4=O)ccc3c2=O)c(OC)c1,-9.2%,?,31.6µM*,-10.4%,-6.1%

# Bioassay records from PubChem.
